Values joined by “and” are separate entries in the source; they are usually repeats but may differ in a detail not shown here. Equal entries are not always repeated. Results filed as inconclusive are left out. The source holds several records for some structures; these can differ, active in one and inactive in another. Active and inactive are the calls of the source. Unless noted, the call rests on the fitted dose curve; in most records, active means well fitted curve in the direction sought with a large enough effect in the repeat runs; inconclusive means weak or mixed curves; inactive means no such curve, though single readings can be large; an effect the other way counts as inactive or inconclusive.
Assays:
[1] = qHTS assay to test for compound auto fluorescence at 535 nm (green) in HEK293 cells (AID 720680)
[2] = qHTS assay to test for compound auto fluorescence at 460 nm (blue) in HEK293 cell free culture (AID 720681)
Procedure, shortened: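 Test compounds were pinned into cell-free culture medium (DMEM with 10% FBS) and fluorescence was read directly at Ex/Em 405/460 nm. Signals were expressed as fluorescence equivalents of triamterene, with DMSO vehicle as control.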

[3] = qHTS assay to test for compound auto fluorescence at 535 nm (green) in HEK293 cell free culture (AID 720682)
Procedure, shortened: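 Read-out: 485/535 nm fluorescence intensity, calibrated against fluorescein. Medium only (DMEM + 10% FBS, no cells); test compound or DMSO vehicle added by pintool before plate reading.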

[4] = qHTS assay to test for compound auto fluorescence at 590 nm (red) in HEK293 cell free culture (AID 720683)
Procedure, shortened: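 Tox21 10K library compounds were pinned into cell-free DMEM with 10% FBS and fluorescence was read at excitation 540 nm. Activity is expressed as Rose Bengal sodium equivalency.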

[5] = qHTS assay to test for compound auto fluorescence at 590 nm (red) in HepG2 cell free culture (AID 720684)
Procedure, shortened: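 Ex 540 / Em 590 nm read of compound in cell-free MEM (10% FBS). Rose Bengal sodium reference.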

[6] = qHTS assay to test for compound auto fluorescence at 460 nm (blue) in HepG2 cell free culture (AID 720685)
Procedure, shortened: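 Cell-free plates of MEM plus 10% FBS received 23 nL compound or DMSO vehicle; blue-channel (405/460 nm) intensity scored against triamterene as reference fluorophore.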

[7] = qHTS assay to test for compound auto fluorescence at 535 nm (green) in HepG2 cell free culture (AID 720686)
[8] = qHTS assay to test for compound auto fluorescence at 460 nm (blue) in HepG2 cells (AID 720687)
Procedure, shortened: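 Cells (2,000/well in MEM with 10% FBS) attached overnight at 37 C, then were exposed to compound or DMSO for 1 hr at 37 C, 5% CO2. Fluorescence read at Ex/Em 405/460 nm, expressed as triamterene-equivalent signal.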

[9] = qHTS assay to identify small molecule antagonists of the glucocorticoid receptor (GR) signaling pathway - cell viability counter screen (AID 720693); further: nearly all actives have a fitted effect of over 55% in size
[10] = qHTS assay for identifying genotoxic compounds that show differential cytotoxicity against isogenic chicken DT40 cell lines with known DNA damage response pathways - wild type cell line (AID 743012); further: nearly all actives have a fitted effect of over 60% in size; further: potency means the concentration at half of the fitted maximal effect
Procedure, shortened: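 CellTiter-Glo luminescence readout of viability in wild type DT40 cells after 40 h compound exposure at 37 C/5% CO2; 300 cells/well; reagent incubated 30 min at room temperature before reading.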

[11] = qHTS assay for identifying genotoxic compounds that show differential cytotoxicity against isogenic chicken DT40 cell lines with known DNA damage response pathways - Rev3 mutant cell line (AID 743014); further: nearly all actives have a fitted effect of over 55% in size; further: potency means the concentration at half of the fitted maximal effect
[12] = qHTS assay for identifying genotoxic compounds that show differential cytotoxicity against isogenic chicken DT40 cell lines with known DNA damage response pathways - Rad54/Ku70 mutant cell line (AID 743015); further: nearly all actives have a fitted effect of over 60% in size; further: potency means the concentration at half of the fitted maximal effect
[13] = qHTS assay to identify small molecule antagonists of the androgen receptor (AR) signaling pathway - cell viability counter screen (AID 743033; further: nearly all actives have a fitted effect of over 45% in size)
[14] = qHTS assay to identify small molecule antagonists of the androgen receptor (AR) signaling pathway using the MDA cell line - cell viability counter screen (AID 743041; further: nearly all actives have a fitted effect of over 45% in size; further: potency means the concentration at half of the fitted maximal effect)
Procedure, shortened: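 In this qHTS counter assay, fluorescence intensity after CellTiter-Fluor addition indicated viability of MDA-kb2 AR-luc cells given compounds and R1881 for 16 h at 37C.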

[15] = target: Glucocorticoid receptor (Homo sapiens) (UniProt P04150); assay: qHTS assay to identify small molecule agonists of the glucocorticoid receptor (GR) signaling pathway (AID 720691; active means well fitted activation curve with a large enough effect in the signal ratio in the repeat runs, not every such curve was filed as active; the % refers to the signal ratio)
Procedure, shortened: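 HeLa GR-bla reporter line; cells pre-incubated 4 h, compound in DMSO 18 h at 37 C; LiveBLAzer B/G FRET substrate 2 h RT; fluorescence intensity read-out.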

[16] = target: Androgen receptor (Homo sapiens) (UniProt P10275); assay: qHTS assay to identify small molecule antagonists of the androgen receptor (AR) signaling pathway (AID 743035; active means well fitted inhibition curve with a large enough effect in the signal ratio in the repeat runs, not every such curve was filed as active; the % refers to the signal ratio)
Procedure, shortened: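 AR-bla HEK293 reporter cells; 4 h settle at 37C/5% CO2; compound + R1881 agonist, 16 h at 37C; LiveBLAzer B/G FRET substrate 2 h RT; fluorescence intensity read. qHTS format.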

[17] = target: Androgen receptor (Homo sapiens) (UniProt P10275); assay: qHTS assay to identify small molecule agonists of the androgen receptor (AR) signaling pathway (AID 743036; active means well fitted activation curve with a large enough effect in the signal ratio in the repeat runs, with a control signal flat, not every such curve was filed as active; the % refers to the signal ratio)
Procedure, shortened: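 HEK293 cells stably carrying a UAS-driven beta-lactamase reporter (GeneBLAzer AR-UAS-bla-GripTite) were plated at 2,000 cells/well, rested 4 h at 37C, then exposed to compounds in DMSO for 16 h. LiveBLAzer B/G FRET substrate was added for 2 h at room temperature; fluorescence read.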

[18] = target: Androgen receptor (Homo sapiens) (UniProt P10275); assay: qHTS assay to identify small molecule agonists of the androgen receptor (AR) signaling pathway using the MDA cell line (AID 743040; further: nearly all actives have a fitted effect of over 20% in size); settings: MDA-kb2 AR-luc cells, MMTV luciferase, 16 h, stronger effect = higher value
Procedure, shortened: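 Cell-based luciferase reporter: MDA-kb2, MMTV promoter (AR + GR response elements). 16 h compound exposure at 37C; ONE-Glo, 30 min RT, luminescence.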

[19] = target: Androgen receptor (Homo sapiens) (UniProt P10275); assay: qHTS assay to identify small molecule antagonists of the androgen receptor (AR) signaling pathway using the MDA cell line (AID 743042; further: nearly all actives have a fitted effect of over 55% in size)
Procedure, shortened: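 MDA-kb2 cells (human breast carcinoma, stably carrying an MMTV-luciferase reporter responsive to AR and GR) were plated at 3,000 cells/well and preincubated 5 hr at 37C, then given compound plus R1881 agonist for 16 h. ONE-Glo luminescence was read.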

[20] = target: Glucocorticoid receptor (Homo sapiens) (UniProt P04150); assay: qHTS assay to identify small molecule antagonists of the glucocorticoid receptor (GR) signaling pathway (AID 720692; active means well fitted inhibition curve with a large enough effect in the signal ratio in the repeat runs, not every such curve was filed as active; the % refers to the signal ratio)
Procedure, shortened: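 Read-out: beta-lactamase FRET substrate fluorescence, 2 h at room temperature, in HeLa cells stably carrying a GRE-driven bla reporter. Compounds were co-incubated with 5 nM dexamethasone agonist (final) for 18 h at 37 C.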
On the % scale 0 is the no-effect control and ±100 the full control effect.

Sequence of Androgen receptor (Homo sapiens) (P10275 whole entry, looked up): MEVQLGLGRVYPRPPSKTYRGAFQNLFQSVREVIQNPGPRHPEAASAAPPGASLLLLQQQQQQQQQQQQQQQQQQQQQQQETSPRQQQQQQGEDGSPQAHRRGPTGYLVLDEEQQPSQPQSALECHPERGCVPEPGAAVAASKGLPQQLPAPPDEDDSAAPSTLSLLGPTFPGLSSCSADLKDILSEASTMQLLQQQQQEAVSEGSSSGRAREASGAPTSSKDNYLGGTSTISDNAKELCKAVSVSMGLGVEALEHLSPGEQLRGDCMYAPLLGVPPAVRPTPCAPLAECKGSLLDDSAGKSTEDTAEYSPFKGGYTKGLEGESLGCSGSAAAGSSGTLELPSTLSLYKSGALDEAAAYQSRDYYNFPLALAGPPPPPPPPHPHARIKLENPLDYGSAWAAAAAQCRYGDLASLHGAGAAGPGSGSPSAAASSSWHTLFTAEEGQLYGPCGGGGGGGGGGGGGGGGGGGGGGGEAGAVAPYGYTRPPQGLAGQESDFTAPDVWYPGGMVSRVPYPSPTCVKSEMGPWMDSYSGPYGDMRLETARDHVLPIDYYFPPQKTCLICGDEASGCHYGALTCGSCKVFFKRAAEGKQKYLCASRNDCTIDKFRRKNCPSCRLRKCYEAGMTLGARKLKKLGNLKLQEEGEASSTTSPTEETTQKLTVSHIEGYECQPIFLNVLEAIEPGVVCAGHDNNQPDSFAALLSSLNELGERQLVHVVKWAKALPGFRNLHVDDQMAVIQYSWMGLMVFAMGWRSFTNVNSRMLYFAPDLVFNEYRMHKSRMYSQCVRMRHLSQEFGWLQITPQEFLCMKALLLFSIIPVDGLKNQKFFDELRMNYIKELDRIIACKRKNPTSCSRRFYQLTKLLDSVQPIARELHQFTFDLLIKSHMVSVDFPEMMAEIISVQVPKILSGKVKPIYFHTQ
Sequence of Glucocorticoid receptor (Homo sapiens) (P04150 whole entry, looked up): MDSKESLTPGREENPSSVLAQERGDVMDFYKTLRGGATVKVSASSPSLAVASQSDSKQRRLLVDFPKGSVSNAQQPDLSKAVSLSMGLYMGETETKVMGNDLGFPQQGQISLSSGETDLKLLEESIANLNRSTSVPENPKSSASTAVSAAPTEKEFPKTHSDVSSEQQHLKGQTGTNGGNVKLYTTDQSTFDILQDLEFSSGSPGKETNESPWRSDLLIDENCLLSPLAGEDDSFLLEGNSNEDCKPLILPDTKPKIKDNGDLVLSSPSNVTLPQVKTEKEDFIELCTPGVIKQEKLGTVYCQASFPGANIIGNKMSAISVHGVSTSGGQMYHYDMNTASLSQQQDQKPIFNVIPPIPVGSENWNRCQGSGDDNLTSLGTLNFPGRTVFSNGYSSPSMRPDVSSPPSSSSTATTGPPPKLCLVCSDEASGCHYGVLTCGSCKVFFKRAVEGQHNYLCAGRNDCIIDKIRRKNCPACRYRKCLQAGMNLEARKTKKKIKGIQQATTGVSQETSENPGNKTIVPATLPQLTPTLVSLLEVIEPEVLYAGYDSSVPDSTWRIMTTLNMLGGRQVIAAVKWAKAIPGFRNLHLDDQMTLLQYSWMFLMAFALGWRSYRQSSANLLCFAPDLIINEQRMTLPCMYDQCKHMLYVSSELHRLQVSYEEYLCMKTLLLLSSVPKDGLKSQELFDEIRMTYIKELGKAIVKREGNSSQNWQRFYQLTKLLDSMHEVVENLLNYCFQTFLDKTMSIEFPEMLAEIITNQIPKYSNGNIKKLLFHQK

Cc1ccc(C)c(S(=O)(=O)O)c1
inactive: outcome [1] | Potency [2] | outcome [3] | outcome [4] | outcome [5] | Potency [6] | outcome [7] | Potency [8] | Potency [9] | Potency [10] | Potency [11] | Potency [12] | Potency [13] | Potency [14]

N[C@@H](Cc1cc(I)c(Oc2ccc(O)c(I)c2)c(I)c1)C(=O)O
23.7 µM (active) and inactive: Potency [11]
inactive: outcome [1] | Potency [2] | outcome [3] | outcome [4] | outcome [5] | Potency [6] | outcome [7] | Potency [8] | outcome [15] | Potency [9] | Potency [12] | Potency [13] | Potency [14]
29.8 µM (active) and inactive: Potency [10]

CO[Si](CCCNCCN)(OC)OC
inactive: outcome [1] | Potency [2] | outcome [3] | outcome [4] | outcome [5] | Potency [6] | outcome [7] | Potency [8] | Potency [9] | Potency [10] | Potency [11] | Potency [12] | Potency [13] | Potency [16] | Potency [17] | activity change ([18]; at 70.3 µM (top of the series)) -2.52% | activity change ([18]; at 95 µM (top of the series)) 0.325% | Potency [14] | Potency [19]

Cc1ccc([N+](=O)[O-])cc1N
inactive: outcome [1] | Potency [2] | outcome [3] | outcome [4] | outcome [5] | Potency [6] | outcome [7] | Potency [8] | Potency [9] | Potency [10] | Potency [11] | Potency [12] | Potency [13] | Potency [14]

O=C(NCC1CCCCN1)c1cc(OCC(F)(F)F)ccc1OCC(F)(F)F (stereo not drawn)
inactive: outcome [1] | Potency [2] | outcome [3] | outcome [4] | outcome [5] | Potency [6] | outcome [7] | Potency [8] | Potency [9] | Potency [13] | Potency [14]
29.8 µM (active) and inactive: Potency [10]

COc1ccc([C@@H]2CC(=O)c3c(O)cc(O[C@@H]4O[C@H](CO[C@@H]5O[C@@H](C)[C@H](O)[C@@H](O)[C@H]5O)[C@@H](O)[C@H](O)[C@H]4O)cc3O2)cc1OC
inactive: outcome [1] | Potency [2] | outcome [3] | outcome [4] | outcome [5] | Potency [6] | outcome [7] | Potency [8] | Potency [9] | Potency [10] | Potency [11] | Potency [12] | Potency [13] | Potency [14]

CCCN(CCC)C(=O)SCC
inactive: outcome [1] | Potency [2] | outcome [3] | outcome [5] | Potency [6] | outcome [7] | Potency [8] | outcome [15] | Potency [20] | Potency [9] | Potency [10] | Potency [11] | Potency [12] | Potency [13] | Potency [16] | Potency [17] | activity change ([18]; at 70.3 µM (top of the series)) 1.01% | activity change ([18]; at 95 µM (top of the series)) -1.98% | Potency [14] | Potency [19]

CN1CCCC1=O
inactive: outcome [1] | Potency [2] | outcome [3] | outcome [4] | outcome [5] | Potency [6] | outcome [7] | Potency [8] | Potency [9] | Potency [10] | Potency [11] | Potency [12] | Potency [13] | Potency [14]

CC1(C)[C@@H](O[C@H]2O[C@H](C(=O)O)[C@@H](O)[C@H](O)[C@H]2O[C@@H]2O[C@H](C(=O)O)[C@@H](O)[C@H](O)[C@H]2O)CC[C@]2(C)[C@H]3C(=O)C=C4[C@@H]5C[C@@](C)(C(=O)O)CC[C@]5(C)CC[C@@]4(C)[C@]3(C)CC[C@@H]12
inactive: outcome [1] | Potency [2] | outcome [3] | outcome [4] | outcome [5] | Potency [6] | outcome [7] | Potency [8] | Potency [9] | Potency [10] | Potency [11] | Potency [12] | Potency [13] | Potency [14]

CCCCCCCCCCCC(=O)N(C)CC(=O)O
inactive: outcome [1] | Potency [2] | outcome [3] | outcome [4] | outcome [5] | Potency [6] | outcome [7] | Potency [8] | outcome [15] | activity change, negative = inhibition [20] -13% [at 7.04 µM] | Potency [9] | activity, negative = cytotoxicity [11] 3.78% [at 8.53 µM] | activity change, negative = cytotoxicity [12] -12.4% [at 8.55 µM] | activity change, negative = cytotoxicity [13] 1.79% [at 7.04 µM] | Potency [14]
active: Potency [11] 66.4 µM | Potency [12] 66.4 µM

O=C(c1ccccc1)c1ccc(O)c(O)c1O
active: Potency [11] 61.1 µM | Potency [12] 61.1 µM
inactive: outcome [1] | Potency [2] | outcome [3] | outcome [4] | outcome [5] | Potency [6] | outcome [7] | Potency [8] | outcome [15] | Potency [20] | Potency [9] | Potency [13] | Potency [14]

CCn1cc(C(=O)O)c(=O)c2cc3c(cc21)OCO3
inactive: outcome [1] | Potency [2] | outcome [3] | outcome [4] | outcome [5] | Potency [6] | outcome [7] | Potency [8] | Potency [9] | Potency [10] | Potency [11] | Potency [12] | Potency [13] | Potency [14]

O=C1OC(=O)c2c(Cl)c(Cl)c(Cl)c(Cl)c21
inactive: outcome [1] | Potency [2] | outcome [3] | outcome [4] | outcome [5] | Potency [6] | outcome [7] | Potency [8] | Potency [9] | Potency [10] | Potency [11] | Potency [12] | Potency [13] | Potency [14]

COc1ccc2cc3[n+](cc2c1OC)CCc1cc2c(cc1-3)OCO2
inactive: outcome [1] | Potency [2] | outcome [3] | outcome [4] | outcome [5] | Potency [6] | outcome [7] | Potency [8] | outcome [15] | Potency [9]
active: Potency [10] 2.37 µM and 4.36 µM | Potency [11] 3.35 µM and 3.09 µM | Potency [12] 4.22 µM and 5.49 µM | Potency [14] 22.1 µM and 7.75 µM

CCN(CC)CCNC(=O)c1ccc(N)cc1
inactive: outcome [1] | Potency [2] | outcome [3] | outcome [4] | outcome [5] | Potency [6] | outcome [7] | Potency [8] | Potency [9] | Potency [10] | Potency [11] | Potency [12] | Potency [13] | Potency [14]

COCN(COC)c1nc(N(COC)COC)nc(N(COC)COC)n1
inactive: outcome [1] | Potency [2] | outcome [3] | outcome [4] | outcome [5] | Potency [6] | outcome [7] | Potency [8] | outcome [15] | Potency [20] | Potency [9] | Potency [10] | Potency [11] | Potency [12] | Potency [13] | Potency [14]

CCCCC(CC)COC(=O)c1ccc(C(=O)OCC(CC)CCCC)cc1 (stereo not drawn)
inactive: outcome [1] | Potency [2] | outcome [3] | outcome [4] | outcome [5] | Potency [6] | outcome [7] | Potency [8] | Potency [9] | Potency [10] | Potency [11] | Potency [12] | Potency [13] | Potency [16] | Potency [17] | activity change ([18]; at 70.3 µM (top of the series)) 2.15% and 1.01% | Potency [14] | Potency [19]

From PubChem BioAssay (Tox21)
